Reference: PubChem BioAssay AID588591 (National Center for Advancing Translational Sciences (NCATS), 2011)
Hit rate of the full screen: of about 390,000 compounds, about 4,700 (1.2%) were called active. Entries that show only a call come without a potency. About 4% were inconclusive and are not listed. Calls come from the whole dose curve; as a rule, active = well fitted inhibition curve with a large enough effect; inconclusive = small, poorly fitted or top-dose-only effect, or another doubt; inactive = no such curve, though single readings can be large or run the other way. Many of the other results were omitted from the sample, so actives are more common in it than they were.

target: DNA polymerase eta (Homo sapiens) (UniProt Q9Y253); assay: qHTS for Inhibitors of Polymerase Eta; settings: recombinant Pol eta, fluorescent DNA replication assay; series mostly up to 114 µM
Sequence (Q9Y253 whole entry, looked up): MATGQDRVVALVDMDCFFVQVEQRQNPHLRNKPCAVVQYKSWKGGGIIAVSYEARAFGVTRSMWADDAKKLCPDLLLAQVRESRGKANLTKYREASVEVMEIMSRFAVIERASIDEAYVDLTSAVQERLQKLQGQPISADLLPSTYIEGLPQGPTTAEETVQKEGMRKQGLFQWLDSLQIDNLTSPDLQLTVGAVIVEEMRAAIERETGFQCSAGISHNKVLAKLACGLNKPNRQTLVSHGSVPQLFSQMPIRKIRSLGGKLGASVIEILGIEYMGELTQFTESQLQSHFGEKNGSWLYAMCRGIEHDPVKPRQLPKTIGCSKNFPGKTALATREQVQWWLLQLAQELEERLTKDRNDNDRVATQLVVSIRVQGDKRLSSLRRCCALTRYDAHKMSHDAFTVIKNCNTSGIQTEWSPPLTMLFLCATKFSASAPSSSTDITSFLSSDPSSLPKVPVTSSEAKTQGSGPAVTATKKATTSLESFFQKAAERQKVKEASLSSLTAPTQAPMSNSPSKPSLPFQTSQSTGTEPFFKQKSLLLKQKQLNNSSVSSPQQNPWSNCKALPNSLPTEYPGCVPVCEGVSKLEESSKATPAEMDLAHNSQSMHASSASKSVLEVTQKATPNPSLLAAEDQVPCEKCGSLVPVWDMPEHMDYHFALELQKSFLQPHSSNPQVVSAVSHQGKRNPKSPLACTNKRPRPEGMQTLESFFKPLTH
How it was run: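 Fluorescent replication assay: 50 nM final substrate added after a 15 min room-temperature compound preincubation with 10 nM enzyme. Signal taken at 0 min and again at 10 min.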
Potency is the fitted concentration of half-maximal effect.

Row | Compound | Potency
1 | CCOc1ccc(NC(=O)c2ccc(NC(=O)COC(=O)c3ccc(NC(=O)CC#N)cc3)cc2)cc1 | 1.26 µM (active)
2 | COc1cccc(NC(=O)CN(C)C(=O)c2cc(Cl)nc3ccccc23)c1 | inactive
3 | NC1=NC(c2cc(F)cc(F)c2)n2c(nc3ccccc32)N1 (stereo not drawn) | inactive
4 | CCOc1ccccc1C1NC(=O)NC(C)=C1C(=O)OCc1ccco1 (stereo not drawn) | inactive
5 | Cc1ccc(S(=O)(=O)N2CCC(C(=O)Nc3cc(C)ccc3C)CC2)cc1 | inactive
6 | O=C(Nc1nnc(S(=O)(=O)N2CCCc3ccccc32)s1)c1cccc(F)c1 | 50.1 µM (active)
7 | Cc1ccccc1NC(=O)Cn1cc(C(=O)c2cccs2)c2ccccc21 | inactive
8 | COc1ccc(CCNC(=O)c2cc3cccc4c3n2CC(C)S4)c(OC)c1OC (stereo not drawn) | inactive
9 | O=C(O)C1=C(C(=O)O)C2CCC1C2 | 17.8 µM (active)
10 | O=C(NCCc1ccccc1)c1cnc2sc(N3CCCC3)nn2c1=O | inactive
11 | CC1CCN(c2ccc(S(=O)(=O)Nc3cc(C(=O)O)cc(C(=O)O)c3)cc2[N+](=O)[O-])CC1 | 22.4 µM (active)
12 | CCc1nnc(NC(=O)CCC(=O)NCc2ccccc2OC)s1 | inactive
13 | COc1ccccc1-n1c(C)nc2cc(C(=O)NCc3ccc4c(c3)OCO4)ccc21 | inactive
14 | O=C(c1ccc(CS(=O)(=O)c2ccccc2)o1)N1CCN(c2ccccc2)CC1 | 50.1 µM (active)
15 | Cc1ccccc1CS(=O)(=O)CC1Nc2ccc(C(=O)NCc3ccc(Cl)cc3)cc2NC1=O (stereo not drawn) | inactive
16 | CN1OC(COC(=O)c2ccc(Cl)cc2)CC1c1ccccc1 (stereo not drawn) | inactive
17 | Cc1ccc(NC(=O)CSc2nc3c([nH]c4ccccc43)c(=O)n2-c2ccccc2)cc1Cl | inactive
18 | CCOc1ccc(-c2cc3nc(C4CCN(C(=O)OC(C)(C)C)CC4)c(C(=O)Nc4ccc(C(=O)OC)cc4)cn3n2)cc1 | inactive
19 | Fc1ccccc1Oc1ncnc2c1oc1ccccc12 | inactive
20 | CCOC(=O)c1cccc(NC(=O)Cn2cnc3nc4c(cc3c2=O)CCCC4)c1 | inactive
21 | COc1ccc(NC(=O)c2ccco2)cc1NC(=O)COc1ccc(C)c(C)c1 | 89.1 µM (active)

Row | Compound | Potency
22 | O=[N+]([O-])c1ccc(C=Nc2ccc(Cl)cc2Cl)s1 | 89.1 µM (active)
23 | CC(=O)c1ccc(S(=O)(=O)N2CCC(Oc3ccc(-n4cnnn4)cc3)CC2)cc1 | inactive
24 | C#Cc1ccc([C@@H]2C=C(C(=O)O)O[C@H](OCCCCO)C2)cc1 | 20 µM (active)
25 | COc1c(Cl)cc(C(=O)N(Cc2ccccc2F)C2CCS(=O)(=O)C2)cc1Cl (stereo not drawn) | inactive
26 | Cc1cc(C)cc(NS(=O)(=O)c2ccc3[nH]cc(C(=O)N4CCCCC4)c(=O)c3c2)c1 | inactive
27 | CC1CCN(C(=O)CCc2nnc3ccc(NCc4ccco4)nn23)CC1 | inactive
28 | NC(=O)C1CCN(C(=O)c2cccc(NC(=O)c3nsc4ccccc34)c2)CC1 | inactive
29 | Cc1cc(-c2ccccc2)n2nc(-c3ccccc3)cc2n1 | inactive
30 | Cc1cc(OC(C)C(=O)Nc2ccc(S(=O)(=O)Nc3onc(C)c3C)cc2)cc(C)c1Cl (stereo not drawn) | inactive
31 | CCOc1cccc(CNC(=O)c2ccc(N3CCCC3)c(NC(=O)Nc3ccccc3CC)c2)c1 | inactive
32 | CC1CCN(S(=O)(=O)c2ccc(S(=O)(=O)NCc3ccco3)cc2)CC1 | inactive
33 | COc1ccc(NC(=O)CSc2nc(NS(=O)(=O)c3ccc(C)cc3)cc(=O)[nH]2)cc1 | inactive
34 | COc1c(O)cc2oc(-c3ccc(O)c(O)c3)cc(=O)c2c1O | 3.55 µM (active)
35 | Cc1cc(N2C(=O)c3ccc(C(=O)NCc4ccccc4)cc3C2=O)no1 | inactive
36 | CCOc1cc(-c2nnc(SCC(=O)NC3CCCCC3)nc2-c2ccc(OC)c(OCC)c2)ccc1OC | inactive
37 | O=C(COc1ccc(/C=N/NC(=O)c2ccc(O)cc2)cc1)Nc1ccc([N+](=O)[O-])cc1 | 4.47 µM (active)
38 | CC(=O)Nc1cccc(NC(=O)CSc2nccn2Cc2ccc3c(c2)OCO3)c1 | inactive
39 | CCOc1ccc(NC(=O)c2c(NC(=O)Cc3ccccc3)sc3c2CCC(C)C3)cc1 (stereo not drawn) | inactive
40 | Cc1ccc(OCC(=O)Nc2ccc3oc(=O)ccc3c2)cc1C | inactive
41 | COc1cccc(/C=N/Nc2ccc(S(=O)(=O)Nc3ccccc3C(=O)O)cc2[N+](=O)[O-])c1O | 17.8 µM (active)
42 | COc1ccc(CNc2nc(-c3ccc(Cl)cc3)nn2C(=O)c2ccccc2)cc1 | inactive

Row | Compound | Potency
43 | COc1cc(OC)c(NC(=O)N2CC3CCCN3c3ccccc32)cc1Cl (stereo not drawn) | inactive
44 | O=C(O)CN1c2cccc3cccc(c23)S1(=O)=O | 28.2 µM (active)
45 | Cc1oc2c(c1C(=O)Nc1ccc(F)c(F)c1)C1=NCCN1C=N2 | inactive
46 | CCOC(=O)c1c(N)n(-c2cccc(C)c2C)c2nc3ccccc3nc12 | inactive
47 | Cc1ccc(Cl)cc1NC(=O)COC(=O)C1CCCCC1 | inactive
48 | Cc1ccc(-n2c(=O)c3cccnc3n2CC(=O)NCc2ccc(F)cc2)cc1C | inactive
49 | O=C(CSc1ncc(-c2ccccc2)[nH]1)Nc1ccc(F)cc1F | inactive
50 | CCCCOC(=O)CSc1ncnc2sc3c(c12)CCC(C)C3 (stereo not drawn) | inactive
51 | Cn1c(=O)[nH]c(=O)c2c1nc(NCCc1ccccc1)n2Cc1ccc(F)cc1 | inactive
52 | CCOc1ccc(C(=O)Nc2ccc3nc4c(c(Nc5ccccc5OC)c3c2)CCCC4)cc1 | inactive
53 | Cn1c(=O)c2c(SCC(=O)N3CCc4ccccc43)nc(-c3ccc(Cl)cc3)nc2n(C)c1=O | inactive
54 | CCOc1ccc(NC(=O)CCC(=O)N2CC(C)Oc3ccc(C)cc32)cc1 (stereo not drawn) | inactive
55 | CCc1nc2cccnc2n1-c1ccc(CC(=O)Nc2c(C)cccc2C)cc1 | inactive
56 | Cc1ccc(C(=O)N/N=C/c2sc(=O)n(Cc3cccc(C(=O)O)c3)c2Cl)cc1 | inactive
57 | CCOc1ccc(NC(=O)C/C(C)=N/NC(=O)Cc2cccs2)cc1 | inactive
58 | Cc1cccc(-n2ncc(C(=O)N3CCc4ccccc4C3)c2C2CCN(C(=O)OC(C)(C)C)CC2)c1 | inactive
59 | Cc1ccc(N(Cc2ccccc2O)C(=O)c2ccccc2F)cc1 | inactive
60 | COc1ccc(CCNC(=O)c2c3c(nc4ccccc24)C(=O)N(C2CCCCC2)C3)cc1OC | inactive
61 | COc1cc(NC(=O)CSc2nc3nc(C)c(Cc4ccc(C)cc4)c(C)n3n2)cc(OC)c1OC | inactive
62 | C=CCn1c(=O)c(C(=O)NCc2ccc3c(c2)OCO3)c(O)c2ccccc21 | inactive
63 | CCOc1ccc(CNC(=O)c2cc(-c3ccc(Cl)s3)nc3ccccc23)cc1 | inactive
